Records with an inconclusive call do not appear. The source made the active and inactive calls. The calls were made as follows: active = hit-call score of the fitted dose curve at least 0.9, where 1 is the maximum; inconclusive = response in the unintended direction; inactive = score below 0.9.
Biological target: Estrogen receptor (Homo sapiens) (UniProt P03372)
Assay: OT_ER_ERaERa_0480: Odyssey Thera (OT) 8-hour HEK293T Protein-Complementation Assay for Estrogen Receptor-alpha/-alpha Homodimer (AID 2283351);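 also: rise in fluorescence from reassembled reporter fragments on ERα LBD homodimer in nucleus or whole cell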
Method in brief: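 HEK293T cells stably expressing the human ERα ligand-binding domain (aa 310-547) as a homodimer PCA were dosed with compound for 8 h. Gain of fluorescence intensity versus DMSO vehicle was read by laser scanning cytometry.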

Chain of Estrogen receptor (Homo sapiens) (P03372 whole entry, looked up, the tested form may be a part): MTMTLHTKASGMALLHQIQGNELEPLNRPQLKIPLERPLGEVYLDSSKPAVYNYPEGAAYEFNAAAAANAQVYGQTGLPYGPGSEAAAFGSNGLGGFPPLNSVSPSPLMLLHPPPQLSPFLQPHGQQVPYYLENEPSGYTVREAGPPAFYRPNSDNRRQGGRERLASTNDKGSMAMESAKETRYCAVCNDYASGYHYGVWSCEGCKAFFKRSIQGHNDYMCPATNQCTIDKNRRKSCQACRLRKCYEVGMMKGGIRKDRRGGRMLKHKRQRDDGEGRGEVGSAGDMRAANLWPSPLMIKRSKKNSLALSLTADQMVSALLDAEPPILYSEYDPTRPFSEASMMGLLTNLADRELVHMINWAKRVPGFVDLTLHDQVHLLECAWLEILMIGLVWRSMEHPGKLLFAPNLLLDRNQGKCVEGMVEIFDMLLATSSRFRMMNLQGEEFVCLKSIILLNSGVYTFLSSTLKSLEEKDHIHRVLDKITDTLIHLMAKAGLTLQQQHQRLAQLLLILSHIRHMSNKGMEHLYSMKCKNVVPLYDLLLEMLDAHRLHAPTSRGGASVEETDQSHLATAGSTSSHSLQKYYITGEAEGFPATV

SMILES	outcome	AC50
C=C[C@@]1(C)CC(=O)[C@]2(O)[C@@]3(C)[C@@H](O)CCC(C)(C)[C@@H]3[C@H](O)[C@H](OC(C)=O)[C@@]2(C)O1	inactive	
CCCCCCO	inactive	
Nc1ccc(C(=O)O)cc1	inactive	
CC(C)c1ccc(O)c(C(C)C)c1	inactive	
CCCCCCCCCC[N+](C)(CCCCCCCCCC)CCC[Si](OC)(OC)OC	inactive	
O=C(Nc1ccccc1)c1cc(Cl)ccc1O	inactive	
CCCC=C(C=O)CC	inactive	
CCCCNS(=O)(=O)c1ccc(C)cc1	inactive	
Oc1ccccc1Cc1ccccc1O	inactive	
CCCCCCCCCCCCCCCCCCOS(=O)(=O)O	inactive	
C=C1C[C@H]2[C@@H]3C=C(C)C4=CC(=O)CC[C@]4(C)[C@H]3CC[C@]2(C)[C@@]1(OC(C)=O)C(C)=O	inactive	
CCCCCC[C@@H](O)C/C=C\CCCCCCCC(=O)OCC(O)CO (stereo not given in full)	inactive	
CCCCC/C=C\C/C=C\CCCCCCCC(=O)O	inactive	
CCc1cccc(C)c1N	inactive	
O=c1c(O)c(-c2ccc(O)cc2O)oc2cc(O)cc(O)c12	inactive	
Cc1ccc([N+](=O)[O-])cc1N	inactive	
O=C(O)C1CCC(C(=O)O)CC1 (stereo not given)	inactive	
CN(C)c1ccc2nc3ccc(=[N+](C)C)cc-3sc2c1		50 µM (active)
CCCCC(CC)COC(=O)/C=C/c1ccc(OC)cc1 (stereo not given)	inactive	
CCCCCCCOC(=O)c1ccc(O)cc1		12.3 µM (active)
CC1=CCC2CC1C2(C)C (stereo not given)	inactive	
C[Si](C)(C)N[Si](C)(C)C	inactive	
C1CNCCN1	inactive	
CCCC(CC)c1ccccc1 (stereo not given)	inactive	
CCN1CN(CC)CN(CC)C1	inactive	
CN(C)Cc1cc(CN(C)C)c(O)c(CN(C)C)c1	inactive	
CCCCCCCCCCCC(=O)N(C)CC(=O)O	inactive	
O=S(=O)(O)c1ccc(N=Nc2c(O)ccc3ccccc23)cc1	inactive	

Biological target: Estrogen receptor (Homo sapiens) + Estrogen receptor beta (Homo sapiens) (UniProt P03372+Q92731)
Assay: OT_ER_ERaERb_0480: Odyssey Thera (OT) 8-hour HEK293T Protein-Complementation Assay for Estrogen Receptor-alpha/-beta Heterodimer (AID 2283352)
Method in brief: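 Increase in mean fluorescence intensity, measured by laser scanning plate cytometry, reported ER-alpha/ER-beta LBD complementation in HEK293T cells after 8 h chemical exposure. DMSO served as baseline; basal signal is low, punctate and cytoplasmic.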

Chain of Estrogen receptor (Homo sapiens) + Estrogen receptor beta (Homo sapiens) (P03372 whole entry, looked up): as the sequence (P03372 whole entry, looked up, the tested form may be a part) above
Chain of Estrogen receptor (Homo sapiens) + Estrogen receptor beta (Homo sapiens) (Q92731 whole entry, looked up): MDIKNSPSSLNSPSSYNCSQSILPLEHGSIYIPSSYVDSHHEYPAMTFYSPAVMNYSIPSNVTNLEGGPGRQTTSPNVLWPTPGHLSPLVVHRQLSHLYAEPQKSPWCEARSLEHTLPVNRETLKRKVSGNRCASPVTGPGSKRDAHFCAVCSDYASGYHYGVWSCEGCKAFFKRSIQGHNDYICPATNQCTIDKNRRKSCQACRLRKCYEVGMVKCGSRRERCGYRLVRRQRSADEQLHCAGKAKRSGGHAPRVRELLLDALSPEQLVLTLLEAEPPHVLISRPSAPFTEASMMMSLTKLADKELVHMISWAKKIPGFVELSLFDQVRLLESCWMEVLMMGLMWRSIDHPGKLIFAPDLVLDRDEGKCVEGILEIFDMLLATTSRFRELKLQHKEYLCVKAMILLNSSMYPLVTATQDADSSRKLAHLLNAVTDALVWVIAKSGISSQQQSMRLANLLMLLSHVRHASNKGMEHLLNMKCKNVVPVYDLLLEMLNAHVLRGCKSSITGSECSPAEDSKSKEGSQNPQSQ

SMILES	outcome	AC50
C=C[C@@]1(C)CC(=O)[C@]2(O)[C@@]3(C)[C@@H](O)CCC(C)(C)[C@@H]3[C@H](O)[C@H](OC(C)=O)[C@@]2(C)O1	inactive	
Nc1ccc(C(=O)O)cc1	inactive	
CC(C)c1ccc(O)c(C(C)C)c1	inactive	
Oc1ccccc1Cc1ccccc1O		23.4 µM (active)
CCCCCCCCCCCCCCCCCCOS(=O)(=O)O	inactive	
NC(=O)Nc1ccccc1	inactive	
Cc1ccc([N+](=O)[O-])cc1N	inactive	
CN(C)c1ccc2nc3ccc(=[N+](C)C)cc-3sc2c1		76.6 µM (active)
CCCCCCCOC(=O)c1ccc(O)cc1		5.32 µM (active)
CC1=CCC2CC1C2(C)C (stereo not given)	inactive	
C1CNCCN1	inactive	
CCCC(CC)c1ccccc1 (stereo not given)	inactive	

Source: PubChem BioAssay (EPA / NIEHS)
